{"source": "PubChem BioAssay (NCATS)", "note": "Active and inactive are the calls of the source. The rule behind the calls is not given here. Potency is the fitted concentration of half-maximal effect."}
{"system": "HIV-1 nucleocapsid protein NCp7 (binding to TG oligonucleotide)", "test": "HIV Nucleocapsid (AID 346);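 note: potency is for inhibitors that block NC binding and lower polarization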", "details": "HIV-1 NC / fluorescein-TGTGTGTG probe, fluorescence polarization", "summary_of_the_method": "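Fluorescence polarization readout: labelled TG4xF oligo (10 nM) with 100 nM nucleocapsid protein, high-salt (250mM NaCl) Hepes pH 7.5 buffer containing zinc and fresh reducing agents. Compounds added by pin tool; incubation 1 hr, room temperature.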"}
{"smiles": "CN(C)C(=O)c1ccc(-c2nc(N3CCOCC3)c3ccccc3n2)cc1", "Potency": "> 20 µM (inactive)"}
{"smiles": "Cc1cnc(CNc2ccnc(-c3cccc(NS(C)(=O)=O)c3)n2)cn1", "Potency": "> 20 µM (inactive)"}
{"smiles": "Cn1c(=O)c(-c2ccccc2)nc2cnc(Nc3ccccc3)nc21", "Potency": "> 4 µM (inactive)"}
{"smiles": "COc1ccc(-n2c(=O)c(CCc3ccccc3)nc3cnc(N4CCN(C)CC4)nc32)cc1", "Potency": "> 20 µM (inactive)"}
{"smiles": "O=c1c(-c2cccc(Cl)c2)nc2cncnc2n1Cc1ccc(F)cc1", "Potency": "> 20 µM (inactive)"}
{"smiles": "N#CCCn1c(=O)c(CCc2ccccc2)nc2cnc(Oc3cccc(Cl)c3)nc21", "Potency": "> 20 µM (inactive)"}
{"smiles": "COc1ccc(CNc2cc(-c3cccnc3)ncn2)c(OC)c1", "Potency": "> 20 µM (inactive)"}
{"smiles": "c1ccc2c(N3CCNCC3)nc(-c3ccoc3)nc2c1", "Potency": "> 20 µM (inactive)"}
{"smiles": "Fc1ccc(Nc2ncncc2-c2ccccc2C(F)(F)F)cc1", "Potency": "> 20 µM (inactive)"}
{"smiles": "COc1cccc(-c2ccc3ncnc(NC4CCNCC4)c3c2)c1", "Potency": "> 20 µM (inactive)"}
{"smiles": "COc1cccc(Nc2ncc3nc(-c4ccccc4)c(=O)n(C[C@H]4CCCO4)c3n2)c1", "Potency": "> 20 µM (inactive)"}
{"smiles": "O=C(Oc1ccccc1)N1CCC2(CCCN(c3ncccn3)C2)CC1", "Potency": "> 20 µM (inactive)"}
{"smiles": "CCNc1ncc2nc(-c3ccc(F)cc3)c(=O)n(CCC#N)c2n1", "Potency": "> 4 µM (inactive)"}
{"smiles": "CN(C)c1ncc2nc(-c3ccc(F)cc3)c(=O)n(C[C@H]3CCCO3)c2n1", "Potency": "> 20 µM (inactive)"}
{"smiles": "CCNc1ncc2ncc(=O)n(C)c2n1", "Potency": "> 20 µM (inactive)"}
